In PubChem BioAssay (NCI):
Compounds without any hit were thinned out: in the full panel of roughly 79,000, 15% have a hit. Unmarked numbers belong to inactive results. Calls of active or inactive are those of the source. No stated cut-off is given here; in the data, active means growth inhibition above about 70%; inactive means the rest.

Columns and labels:
[1] = NCI Yeast Anticancer Drug Screen. Data for the rad50 strain (AID 155);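 further: 0% = growth of vehicle-only cultures of the same strain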; settings: S. cerevisiae rad50 strain growth inhibition, hits give high values
How it was run: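 Cells are treated with compound, grown, and their growth is then scored against vehicle-only cultures of the same repair-deficient yeast strain.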

[2] = NCI Yeast Anticancer Drug Screen. Data for the mec2-1 strain (AID 157); settings: S. cerevisiae mec2-1 strain, hits give high values
How it was run: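 mec2-1 yeast strain, carrying an alteration in DNA damage repair or cell cycle control, was exposed to compounds; growth inhibition was measured relative to vehicle-treated controls.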

[3] = NCI Yeast Anticancer Drug Screen. Data for the sgs1 mgt1 strain (AID 161);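 further: 0% = growth of cultures given vehicle only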; settings: S. cerevisiae sgs1 mgt1 strain, hits give high values
How it was run: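 Yeast cells carrying a defined DNA-repair defect were exposed to test compounds. Growth inhibition was measured relative to vehicle-treated controls.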

[4] = NCI Yeast Anticancer Drug Screen. Data for the cln2 rad14 strain (AID 165);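 further: 0% = growth equal to vehicle treated cultures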; settings: S. cerevisiae cln2 rad14 strain, hits give high values
How it was run: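 Yeast carrying cln2 and rad14 alterations (cell cycle control and DNA damage repair) were exposed to compounds. Growth inhibition was measured against vehicle-treated controls.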

[5] = NCI Yeast Anticancer Drug Screen. Data for the bub3 strain (AID 167); settings: S. cerevisiae bub3 mutant strain, hits give high values
How it was run: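 Part of a panel of yeast mutants defective in DNA damage repair or cell cycle regulation. Each strain is grown with compound, and inhibition is calculated relative to solvent-treated cultures.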

[6] = NCI Yeast Anticancer Drug Screen. Data for the mlh1 rad18 strain (AID 175); settings: S. cerevisiae mlh1 rad18 strain growth inhibition, hits give high values
How it was run: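 Growth inhibition of the yeast strain was measured after compound exposure and expressed relative to vehicle-treated controls. The strain carries defined defects in DNA damage repair.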

[7] = at 5.0 µM (retest, dose inferred, filed as 0.5)
[8] = at 50.0 µM (retest, dose inferred, filed as 5.0)

In the case of `CC12CCC(=O)C=C1CCC1C2C(O)CC2(C)C(c3csc(N)n3)CCC12` (stereo not given), the growth inhibition [1, 7] was 58%, the growth inhibition [1, 8] was 98% (active) and the growth inhibition ([1]; at 50.0 µM) was 98.8% (active). For the same compound, the growth inhibition [2, 7] was 17%, the growth inhibition [2, 8] was 98% (active) and the growth inhibition ([2]; at 50.0 µM) was 96.8% (active). The growth inhibition [3, 7] was 49%, the growth inhibition [3, 8] was 97% (active) and the growth inhibition ([3]; at 50.0 µM) was 98% (active). For the same compound, the growth inhibition [4, 7] was 23%, the growth inhibition [4, 8] was 90% (active) and the growth inhibition ([4]; at 50.0 µM) was 94.5% (active). For the same compound, the growth inhibition [5, 7] was 27%, the growth inhibition [5, 8] was 97% (active) and the growth inhibition ([5]; at 50.0 µM) was 96.8% (active). The growth inhibition [6, 7] was 38%, the growth inhibition [6, 8] was 96% (active) and the growth inhibition ([6]; at 50.0 µM) was 96% (active).
`CN(C)c1ccc(C=Nc2cncc3ccccc23)cc1` showed a growth inhibition [1, 7] of 0%, a growth inhibition [1, 8] of -11% and a growth inhibition ([1]; at 50.0 µM) of -55.6%. For the same compound, the growth inhibition [2, 7] was 5%, the growth inhibition [2, 8] was -9% and the growth inhibition ([2]; at 50.0 µM) was -18.6%. For the same compound, the growth inhibition [3, 7] was -3%, the growth inhibition [3, 8] was 10% and the growth inhibition ([3]; at 50.0 µM) was -12.8%. It also gave a growth inhibition [4, 7] of -20%, a growth inhibition [4, 8] of -6% and a growth inhibition ([4]; at 50.0 µM) of -39.5%. It also gave a growth inhibition [5, 7] of 3%, a growth inhibition [5, 8] of 4% and a growth inhibition ([5]; at 50.0 µM) of -6.05%. It also gave a growth inhibition [6, 7] of 7%, a growth inhibition [6, 8] of 4% and a growth inhibition ([6]; at 50.0 µM) of -7.35%.
For `O=C(O)c1ccc2c(Br)ccc3c2c1CC3`, the growth inhibition [1, 7] was 13%, the growth inhibition [1, 8] was 8% and the growth inhibition ([1]; at 50.0 µM) was 77.3% (active). The growth inhibition [2, 7] was -13%, the growth inhibition [2, 8] was 25% and the growth inhibition ([2]; at 50.0 µM) was 56.1%. The growth inhibition [3, 7] was -6%, the growth inhibition [3, 8] was 16% and the growth inhibition ([3]; at 50.0 µM) was 73.5% (active). It also gave a growth inhibition [4, 7] of -8%, a growth inhibition [4, 8] of -1% and a growth inhibition ([4]; at 50.0 µM) of 18.1%. For the same compound, the growth inhibition [5, 7] was -2%, the growth inhibition [5, 8] was 20% and the growth inhibition ([5]; at 50.0 µM) was 8.05%. It also gave a growth inhibition [6, 7] of 34%, a growth inhibition [6, 8] of 35% and a growth inhibition ([6]; at 50.0 µM) of 68.6%.
With `CCCCCCCCCC[N+](C)(C)CCC[N+](C)(C)CCCCCCCCCC` the growth inhibition [1, 7] was 42%, the growth inhibition [1, 8] was 93% (active) and the growth inhibition ([1]; at 50.0 µM) was 89.5% (active). The growth inhibition [2, 7] was 20%, the growth inhibition [2, 8] was 88% (active) and the growth inhibition ([2]; at 50.0 µM) was 91.2% (active). For the same compound, the growth inhibition [3, 7] was 37%, the growth inhibition [3, 8] was 98% (active) and the growth inhibition ([3]; at 50.0 µM) was 88.3% (active). For the same compound, the growth inhibition [4, 7] was 32%, the growth inhibition [4, 8] was 88% (active) and the growth inhibition ([4]; at 50.0 µM) was 78.2% (active). The growth inhibition [5, 7] was 31%, the growth inhibition [5, 8] was 95% (active) and the growth inhibition ([5]; at 50.0 µM) was 62.6%. For the same compound, the growth inhibition [6, 7] was 31%, the growth inhibition [6, 8] was 89% (active) and the growth inhibition ([6]; at 50.0 µM) was 61.8%.
With `CCOC(=O)c1cccc(C)c1C(=O)c1ccc(C)cc1C` the growth inhibition [1, 7] was 3%, the growth inhibition [1, 8] was 66% and the growth inhibition ([1]; at 50.0 µM) was 38.9%. The growth inhibition [2, 7] was 4%, the growth inhibition [2, 8] was 79% (active) and the growth inhibition ([2]; at 50.0 µM) was 79.3% (active). For the same compound, the growth inhibition [3, 7] was 0%, the growth inhibition [3, 8] was -36% and the growth inhibition ([3]; at 50.0 µM) was 47.3%. It also gave a growth inhibition [4, 7] of 6%, a growth inhibition [4, 8] of -1% and a growth inhibition ([4]; at 50.0 µM) of -9.5%. The growth inhibition [5, 7] was -4%, the growth inhibition [5, 8] was 24% and the growth inhibition ([5]; at 50.0 µM) was 82.8% (active). The growth inhibition [6, 7] was -2%, the growth inhibition [6, 8] was 41% and the growth inhibition ([6]; at 50.0 µM) was 59.6%.
With `O=C1c2ccccc2Cc2cc(O)ccc21` the growth inhibition [1, 7] was 29%, the growth inhibition [1, 8] was 94% (active) and the growth inhibition ([1]; at 50.0 µM) was 47.5%. For the same compound, the growth inhibition [2, 7] was 13%, the growth inhibition [2, 8] was 92% (active) and the growth inhibition ([2]; at 50.0 µM) was 48.4%. The growth inhibition [3, 7] was 8%, the growth inhibition [3, 8] was 91% (active) and the growth inhibition ([3]; at 50.0 µM) was 45%. For the same compound, the growth inhibition [4, 7] was 4%, the growth inhibition [4, 8] was 88% (active) and the growth inhibition ([4]; at 50.0 µM) was 82.5% (active). For the same compound, the growth inhibition [5, 7] was 2%, the growth inhibition [5, 8] was 89% (active) and the growth inhibition ([5]; at 50.0 µM) was 88.6% (active). The growth inhibition [6, 7] was 10%, the growth inhibition [6, 8] was 92% (active) and the growth inhibition ([6]; at 50.0 µM) was 91.3% (active).
For `O=C(CCl)N(Cc1ccccc1)Cc1ccccc1`, the growth inhibition [1, 7] was -2%, the growth inhibition [1, 8] was 92% (active) and the growth inhibition ([1]; at 50.0 µM) was 84% (active). For the same compound, the growth inhibition [2, 7] was -1%, the growth inhibition [2, 8] was 95% (active) and the growth inhibition ([2]; at 50.0 µM) was 92.1% (active). The growth inhibition [3, 7] was -8%, the growth inhibition [3, 8] was 94% (active) and the growth inhibition ([3]; at 50.0 µM) was 89.5% (active). For the same compound, the growth inhibition [4, 7] was 2%, the growth inhibition [4, 8] was 84% (active) and the growth inhibition ([4]; at 50.0 µM) was 42.5%. For the same compound, the growth inhibition [5, 7] was 6%, the growth inhibition [5, 8] was 92% (active) and the growth inhibition ([5]; at 50.0 µM) was 85% (active). For the same compound, the growth inhibition [6, 7] was -1%, the growth inhibition [6, 8] was 92% (active) and the growth inhibition ([6]; at 50.0 µM) was 78.6% (active).
`CC(=O)c1cccc([N+](=O)[O-])c1` gave a growth inhibition [1, 7] of -2%, a growth inhibition [1, 8] of 5% and a growth inhibition ([1]; at 50.0 µM) of 27.4%. It also gave a growth inhibition [2, 7] of -2%, a growth inhibition [2, 8] of 2% and a growth inhibition ([2]; at 50.0 µM) of -9.25%. For the same compound, the growth inhibition [3, 7] was -1%, the growth inhibition [3, 8] was 2% and the growth inhibition ([3]; at 50.0 µM) was 24.4%. It also gave a growth inhibition [4, 7] of -1%, a growth inhibition [4, 8] of -2% and a growth inhibition ([4]; at 50.0 µM) of 44.9%. The growth inhibition [5, 7] was 1%, the growth inhibition [5, 8] was 7% and the growth inhibition ([5]; at 50.0 µM) was 9.25%. It also gave a growth inhibition [6, 7] of -3%, a growth inhibition [6, 8] of 3% and a growth inhibition ([6]; at 50.0 µM) of 9%.
For `CSc1cc2c(cc1N)Cc1ccccc1-2`, the growth inhibition [1, 7] was 3%, the growth inhibition [1, 8] was 71% (active) and the growth inhibition ([1]; at 50.0 µM) was 85.4% (active). For the same compound, the growth inhibition [2, 7] was 8%, the growth inhibition [2, 8] was 88% (active) and the growth inhibition ([2]; at 50.0 µM) was 90.8% (active). For the same compound, the growth inhibition [3, 7] was 3%, the growth inhibition [3, 8] was 30% and the growth inhibition ([3]; at 50.0 µM) was 97% (active). The growth inhibition [4, 7] was 1%, the growth inhibition [4, 8] was 50% and the growth inhibition ([4]; at 50.0 µM) was 88.7% (active). The growth inhibition [5, 7] was -1%, the growth inhibition [5, 8] was 91% (active) and the growth inhibition ([5]; at 50.0 µM) was 97.3% (active). The growth inhibition [6, 7] was 6%, the growth inhibition [6, 8] was 89% (active) and the growth inhibition ([6]; at 50.0 µM) was 97.3% (active).
For `c1ccc(OCCN2CCN(CCOc3ccccc3)CC2)cc1`, the growth inhibition [1, 7] was 21%, the growth inhibition [1, 8] was 29% and the growth inhibition ([1]; at 50.0 µM) was 71.7% (active). The growth inhibition [2, 7] was 31%, the growth inhibition [2, 8] was 45% and the growth inhibition ([2]; at 50.0 µM) was 32.2%. For the same compound, the growth inhibition [3, 7] was 41%, the growth inhibition [3, 8] was 55% and the growth inhibition ([3]; at 50.0 µM) was 67.1%. The growth inhibition [4, 7] was 45%, the growth inhibition [4, 8] was 47% and the growth inhibition ([4]; at 50.0 µM) was 76.4% (active). For the same compound, the growth inhibition [5, 7] was 43%, the growth inhibition [5, 8] was 53% and the growth inhibition ([5]; at 50.0 µM) was 56.7%. For the same compound, the growth inhibition [6, 7] was 44%, the growth inhibition [6, 8] was 61% and the growth inhibition ([6]; at 50.0 µM) was 44.1%.
